The text below walks through data of PubChem BioAssay (Tox21).

Assay [1] addresses Nuclear receptor subfamily 1 group I member 3 (Homo sapiens) (UniProt Q14994). Put plainly: qHTS assay to identify small molecule antagonists of the constitutive androstane receptor (CAR) signaling pathway (AID 1224838).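 Further: HepG2 cells stably expressing hCAR with CYP2B6 luciferase reporter stimulated by CITCO; on the % scale 0 is the no-effect control and ±100 the full control effect; nearly all actives have a fitted effect of over 40% in size.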 In outline: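 Luminescence from a CYP2B6-2.2kb promoter reporter in hCAR-expressing HepG2 cells reflects CAR signaling. Cells received compounds at 15 concentrations and 50 nM CITCO (final), then incubated 24 h at 37 C/5% CO2.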

For assay [2] the target is unchanged. Put plainly: qHTS assay to identify small molecule agonists of the constitutive androstane receptor (CAR) signaling pathway (AID 1224839). Further: nearly all actives have a fitted effect of over 15% in size. Further: potency means the concentration at half of the fitted maximal effect. In outline: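 Compounds tested at 15 concentrations on HepG2 cells stably harbouring hCAR and CYP2B6-2.2kb reporter constructs, co-treated with PK11195 (0.75 uM final), 24 h at 37 C; luminescent reporter signal quantified.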

Assay [3] addresses Thyrotropin receptor (Homo sapiens) (UniProt P16473). Put plainly: qHTS assay to identify small molecule agonists of the thyroid stimulating hormone receptor (TSHR) signaling pathway (AID 1224843; calls by dose curve; further: on the % scale 0 is the no-effect control and ±100 the full control effect; nearly all actives have a fitted effect of over 45% in size). In outline:
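Agonist-mode screen: TSHR HEK293 cells received test chemicals for half an hour at room temperature, then HTRF cAMP detection reagents for one hour prior to fluorescence measurement. Each chemical ran as a 15-concentration series, triplicated.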

Assay [4] in a line: qHTS assay to identify small molecule agonists of the hypoxia (HIF-1) signaling pathway - cell viability counter screen (AID 1224844; calls by dose curve; further: nearly all actives have a fitted effect of over 50% in size; further: potency means the concentration at half of the fitted maximal effect; on activity change, negative = cytotoxicity: on the % scale 0 is the no-effect control and ±100 the full control effect). In outline: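 Viability counter screen: HRE-bla ME-180 cells plated 5 hrs before compound addition, treated 17 hrs at 37C and 5% CO2, then CellTiter-Glo added after the FRET reporter read; luminescence after 30 min.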
A short description of assay [5]: qHTS assay to identify small molecule agonists of H2AX (AID 1224845; active means well fitted activation curve with a large enough effect in the signal ratio in the repeat runs, not every such curve was filed as active; the % refers to the signal ratio; further: potency means the concentration at half of the fitted maximal effect; on activation (H2AX phosphorylation): on the % scale 0 is the no-effect control and ±100 the full control effect). In outline: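 Wild-type CHO-K1 cells, plated overnight, exposed 3hr at 37C to 15 concentrations (0.76% DMSO final). Lysed, then HTRF anti-pH2AX (S139) cryptate and anti-H2AX-d2 antibodies, 24 hr room temperature; 665/620 nm emission read.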
Assay [6] is described as follows: qHTS assay to identify small molecule agonists of H2AX - cell viability counter screen (AID 1224847; calls by dose curve; further: nearly all actives have a fitted effect of over 30% in size; further: potency means the concentration at half of the fitted maximal effect; on activity change, negative = cytotoxicity: top concentration of the series differs between compounds; on the % scale 0 is the no-effect control and ±100 the full control effect). In outline: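 Compounds tested at 15 concentrations were incubated 3 hr at 37C with wild-type CHO-K1 cells; cellular ATP-based luminescence (CellTiter-Glo) indicated viability.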
Assay [7] can be described thus: qHTS RealTime-Glo MT Cell Viability Assay in HepG2 cells - 24 hour (AID 1224867). Further: on the % scale 0 is the no-effect control and ±100 the full control effect; nearly all actives have a fitted effect of over 50% in size. The gist of the method: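 Tox21 10K library screened in qHTS format on HepG2 cells carrying RealTime-Glo reagents. Compounds were added after a 5 h preincubation, and the luminescent signal from continuous culture was measured repeatedly during 40 h treatment.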
Assay [8] can be described thus: qHTS RealTime-Glo MT Cell Viability Assay in HEK293 cells - 32 hour (AID 1224868). Further: nearly all actives have a fitted effect of over 50% in size. Further: potency means the concentration at half of the fitted maximal effect. The gist of the method: (§1)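 Luminescence generated by NanoLuc from substrate produced by living HEK293 cells served as the viability signal. Each value reflects the reading at its stated time point during continuous 40 h compound exposure at 37 C.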
Assay [9] is described as follows: qHTS RealTime-Glo MT Cell Viability Assay in HepG2 cells - 40 hour (AID 1224870). Further: on the % scale 0 is the no-effect control and ±100 the full control effect; nearly all actives have a fitted effect of over 50% in size. The gist of the method:
(§2)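 HepG2 cells (600/well) mixed with RealTime-Glo MT reagent, settled 5 h at 37 C/5% CO2 before compound addition. Nonlytic NanoLuc luminescence from viable-cell prosubstrate reduction read repeatedly during 40 h treatment at 37 C.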

A short description of assay [10]: qHTS RealTime-Glo MT Cell Viability Assay in HEK293 cells - 16 hour (AID 1224872). Further: nearly all actives have a fitted effect of over 50% in size. Further: potency means the concentration at half of the fitted maximal effect. In outline: as §1
Assay [11] can be described thus: qHTS assay to identify small molecule antagonists of the estrogen related receptor signaling pathway with the pleiotropic PPARgamma coactivator (PGC) from Tox21 10K library - cell viability counter screen (AID 1224840; active means well fitted cell-killing curve with a large enough effect in the repeat runs, not every such curve was filed as active; further: on the % scale 0 is the no-effect control and ±100 the full control effect; nearly all actives have a fitted effect of over 40% in size). The gist of the method: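 Cell viability is measured by CellTiter-Fluor fluorescence in PGC/ERR cells that receive compounds after a 6-hour attachment period and are then incubated 17.5 hours at 37 C.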

Assay [12] in a line: qHTS assay to identify small molecule agonists of the hypoxia (HIF-1) signaling pathway (AID 1224846; active means well fitted activation curve with a large enough effect in the signal ratio in the repeat runs, not every such curve was filed as active; the % refers to the signal ratio; further: on the % scale 0 is the no-effect control and ±100 the full control effect). The gist of the method: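 Agonist mode reporter screen. ME-180 cells stably expressing bla under HRE control received test compounds in DMSO for 17 hrs (37C, 5% CO2), and beta-lactamase activity was then detected with the CCF4-AM FRET substrate.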
Assay [13] is described as follows: A CellTox Green Cytotoxicity Assay to monitor cytotoxicity in HEK293 cells - 0 hour (AID 1224869). Further: nearly all actives have a fitted effect of over 50% in size. Further: potency means the concentration at half of the fitted maximal effect. In outline: (§3)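 Dead-cell fluorescence measured kinetically: asymmetric cyanine dye, HEK293, 600 cells/well, 5 h settle, 23 nL cpd/DMSO, 37 C, reads 0–40 h every 8 h.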
A short description of assay [14]: A CellTox Green Cytotoxicity Assay to monitor cytotoxicity in HEK293 cells - 40 hour (AID 1224871). Further: nearly all actives have a fitted effect of over 45% in size. Further: potency means the concentration at half of the fitted maximal effect. The gist of the method: as §3
Assay [15] is described as follows: qHTS assay to identify small molecule agonists of the estrogen related receptor signaling pathway with the pleiotropic PPARgamma coactivator (PGC) from Tox21 10K library (AID 1224842). Further: on the % scale 0 is the no-effect control and ±100 the full control effect; nearly all actives have a fitted effect of over 15% in size. The gist of the method: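 PGC/ERR reporter cell line, 2,000 cells per well, incubated 6 h at 37 C before 23 nL compound in DMSO was added. After 18 h at 37 C, One-Glo luminescence read following 30 min at room temperature.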

Assay [16] is described as follows: qHTS assay to identify small molecule antagonists of the estrogen related receptor (ERR) signaling pathway from Tox21 library (AID 1224848). The gist of the method: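 Quantitative high-throughput format: ERR reporter cells (2,000/well) pre-incubated 6 h, treated 18 h at 37 C with compounds in DMSO alongside positive and negative controls, then read by ONE-Glo luminescence.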

Assay [17] can be described thus: qHTS assay to identify small molecule agonists of the estrogen related receptor (ERR) signaling pathway from Tox21 library (AID 1224849; calls by dose curve; further: on the % scale 0 is the no-effect control and ±100 the full control effect; nearly all actives have a fitted effect of over 15% in size). Particulars: ERR reporter cell line, ONE-Glo luciferase, 18 h; at 92.4 µM (top of the series) unless noted. In outline: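 Quantitative HTS in agonist format: NTP ERR cell line, compounds transferred in DMSO after 6 h plating, 18 h incubation at 37 C, ONE-Glo luminescence endpoint.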

Assay [18] is described as follows: qHTS RealTime-Glo MT Cell Viability Assay in HepG2 cells - 8 hour (AID 1224873). Further: nearly all actives have a fitted effect of over 55% in size. Further: potency means the concentration at half of the fitted maximal effect. In outline: as §2
Assay [19] in a line: qHTS assay to identify small molecule antagonists of the estrogen related receptor signaling pathway with the pleiotropic PPARgamma coactivator (PGC) from Tox21 10K library (AID 1224841; call rule not given here). The gist of the method:
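Cells stably carrying the PGC/ERR reporter, seeded at 2,000 per well, received pin-transferred compounds 6 h post-plating. Exposure lasted 18 h at 37 C. Signal: One-Glo luminescence.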

SMILES strings stand for the structures. Values without a mark were called inactive. Records with an inconclusive call do not appear. The source made the active and inactive calls. Unless noted, the call rests on the fitted dose curve; in most records, active means well fitted curve in the direction sought with a large enough effect in the repeat runs; inconclusive means weak or mixed curves; inactive means no such curve, though single readings can be large; an effect the other way counts as inactive or inconclusive.

Sequence of Nuclear receptor subfamily 1 group I member 3 (Homo sapiens) (Q14994 whole entry, looked up): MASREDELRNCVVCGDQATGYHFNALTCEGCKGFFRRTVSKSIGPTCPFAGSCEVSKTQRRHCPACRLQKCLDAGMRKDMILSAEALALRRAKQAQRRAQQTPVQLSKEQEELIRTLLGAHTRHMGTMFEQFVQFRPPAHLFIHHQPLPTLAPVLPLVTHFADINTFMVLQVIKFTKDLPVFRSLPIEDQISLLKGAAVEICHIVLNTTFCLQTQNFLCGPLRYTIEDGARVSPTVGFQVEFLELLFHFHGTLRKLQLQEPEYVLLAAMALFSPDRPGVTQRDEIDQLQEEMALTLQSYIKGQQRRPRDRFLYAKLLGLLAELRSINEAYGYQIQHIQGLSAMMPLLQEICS
Sequence of Thyrotropin receptor (Homo sapiens) (P16473 whole entry, looked up): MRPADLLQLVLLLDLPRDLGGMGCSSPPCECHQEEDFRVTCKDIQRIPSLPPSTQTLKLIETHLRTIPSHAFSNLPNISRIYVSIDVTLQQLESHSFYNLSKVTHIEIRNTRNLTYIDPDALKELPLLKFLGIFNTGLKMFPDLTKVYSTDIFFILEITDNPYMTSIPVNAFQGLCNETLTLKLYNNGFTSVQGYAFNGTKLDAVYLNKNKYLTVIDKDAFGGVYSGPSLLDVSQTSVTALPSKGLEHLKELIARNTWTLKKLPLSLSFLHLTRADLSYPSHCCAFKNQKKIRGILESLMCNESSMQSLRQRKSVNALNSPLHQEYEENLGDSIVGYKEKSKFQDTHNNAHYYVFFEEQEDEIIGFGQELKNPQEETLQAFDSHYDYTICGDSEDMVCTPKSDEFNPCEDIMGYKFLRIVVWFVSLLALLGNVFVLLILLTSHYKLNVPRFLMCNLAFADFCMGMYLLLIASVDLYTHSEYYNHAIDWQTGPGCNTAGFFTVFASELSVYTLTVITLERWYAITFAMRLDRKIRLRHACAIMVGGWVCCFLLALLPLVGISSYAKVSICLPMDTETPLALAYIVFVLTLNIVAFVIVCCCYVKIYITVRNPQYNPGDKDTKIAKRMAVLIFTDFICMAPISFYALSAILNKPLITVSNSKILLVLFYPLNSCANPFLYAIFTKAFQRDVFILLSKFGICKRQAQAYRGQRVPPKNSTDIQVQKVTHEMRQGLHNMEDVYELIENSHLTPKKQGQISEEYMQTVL

For `c1ccc2c(c1)-c1ccc3ccc4cccc5cc-2c1c3c45`, the Potency entry in [1], in assay [3], in [4], in assay [5], in [6] and in [7] was “inactive” each time. Moreover, the Potency result in [8], in [9] and in assay [10] was “inactive” throughout. Also, the Potency in assay [2] is 11.9 µM (active).

For the molecule `[Cl][Eu]([Cl])[Cl]`, the Potency result in [11], in [4], in assay [12], in assay [6], in assay [7] and in assay [8] was “inactive” each time. The Potency entry in [13], in [9], in assay [14] and in [10] was “inactive” each time.

As for `O=C(CCCCCCCCc1cccnc1)N1CCC(C=C(c2ccccc2)c2ccccc2)CC1`, the Potency entry in assay [15], in assay [5] and in [13] was “inactive” each time. Also, the Potency in assay [4] is 13.8 µM (active); in assay [16] it was 21.7 µM (active); in [8], 21.9 µM (active); in [10], 21.9 µM (active); in assay [18] it was 49 µM (active). For the same molecule, in [17], the activity change, positive = activation is -69.2%.

Regarding `c1ccc(-c2ccc(C(c3ccccc3)n3ccnc3)cc2)cc1` (centres undefined), the Potency result in [1], in assay [11], in assay [3], in assay [4], in [7] and in [13] was “inactive” in each case. Moreover, the Potency result in [9], in assay [14] and in [18] was “inactive” each time. The Potency in [19] is 29.8 µM (active); in [16], 23.7 µM (active); in assay [8], 30.1 µM (active). In addition, the activity change, positive = activation in assay [17] was -54.4% [at 42.5 µM].

Take `C[C@H]1O[C@@H](O[C@H]2CC[C@@]3(C)[C@H](CC[C@@H]4[C@@H]3C[C@@H](O)[C@]3(C)[C@@H](C5=CC(=O)OC5)CC[C@]43O)C2)C[C@H](O)[C@@H]1O[C@H]1C[C@H](O)[C@H](O[C@H]2C[C@H](O)[C@H](O[C@@H]3O[C@H](CO)[C@@H](O)[C@H](O)[C@H]3O)[C@@H](C)O2)[C@@H](C)O1`: the Potency in assay [19] is 0.335 µM (active); in [4], 0.379 µM (active); in assay [16], 0.376 µM (active); in assay [8], 0.239 µM (active). The Potency entry in [5], in [12], in assay [6], in assay [7], in assay [13] and in [9] was “inactive” throughout. The Potency entry in [14] and in [18] was “inactive” throughout. In addition, the activity change, positive = activation in assay [17] is -54.9% [at 42.5 µM].

As to `CS(=O)(=O)c1ccc([C@@H](CC2CCCC2)C(=O)Nc2cnccn2)cc1Cl`, the Potency in assay [6] is 101 µM (active).

For the molecule `CN(C/C=C/c1ccccc1)Cc1cccc2ccccc12`, the Potency result in [11], in assay [3], in assay [4] and in assay [10] was “inactive” throughout. Further, the Potency in assay [5] was 55.2 µM (active); in assay [13], 19 µM (active); in assay [14], 21.3 µM (active).

For `CCCC(=O)c1cc(O)c(O)cc1O`, the Potency entry in assay [2], in [12], in assay [7], in [8], in assay [13] and in assay [9] was “inactive” throughout. The Potency result in [10] and in assay [18] was “inactive” in each case. In addition, in assay [19], the Potency was 61.1 µM (active).

On to `C=C[Si](C)(C)Cl`, for which, in assay [11], the viability change, negative = cytotoxic is 3.07% [at 8.39 µM]. Also, the activation in assay [3] was -10.3% [at 8.39 µM]; in [12], 0.268% [at 7.01 µM]. Moreover, the activity change, negative = cytotoxicity in assay [4] was -0.253% [at 6.97 µM]; in [6] it was -1.05% [at 14 µM]; in [7], -0.615% [at 6.97 µM]; in assay [10], -7.44% [at 6.97 µM]. Moreover, in assay [5], the activation (H2AX phosphorylation) is 0.0782% [at 14 µM]. Further, the activity change, negative = cytotoxic was -3.52% [at 6.97 µM] in assay [8] and 24.3% [at 6.97 µM] in [9]. Besides, in assay [13], the cytotoxicity is -1.84% [at 6.97 µM]. Also, the cytotoxicity increase in assay [14] was -9.04% [at 6.97 µM].
